Screening results as filed in PubChem.
GPR151 activ = activators of human GPR151, primary screen, cell-based, PathHunter beta-arrestin, luminescence; PathHunter beta-arrestin GPR151 cells; activation, % at 11.2 µM; hit rate 1% among 650,000; AID 1508602, 2020; in the data active = activation above about 4.9%;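 also: 0% = median of compound wells and 100% = cells with positive control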
MITF inh = MITF inhibitors, primary screen, biochemical, AlphaScreen, human | Microphthalmia-associated transcription factor (Homo sapiens), O75030 | AlphaScreen MITF homodimerization, bead proximity signal | inhibition, % at 2.6 µM | hit rate 0.91% among 650,000; in the data active = inhibition above about 50%;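 also: 0% = vehicle wells with protein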
FBW7 act = FBW7 E3 ligase activators, primary screen, biochemical, AlphaScreen, human; F-box/WD repeat-containing protein 7 (Homo sapiens), Q969H0; AlphaScreen FBW7–phospho-cyclin E peptide binding, activator screen; normalized activity (activation), % at 26.1 µM; hit rate 0.13% among 650,000; AID 1259310, 2017; in the data active = normalized activity above about 1.9%;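 also: purified mutant Fbw7 with reduced substrate affinity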
Target sequence (Q969H0 whole entry, looked up): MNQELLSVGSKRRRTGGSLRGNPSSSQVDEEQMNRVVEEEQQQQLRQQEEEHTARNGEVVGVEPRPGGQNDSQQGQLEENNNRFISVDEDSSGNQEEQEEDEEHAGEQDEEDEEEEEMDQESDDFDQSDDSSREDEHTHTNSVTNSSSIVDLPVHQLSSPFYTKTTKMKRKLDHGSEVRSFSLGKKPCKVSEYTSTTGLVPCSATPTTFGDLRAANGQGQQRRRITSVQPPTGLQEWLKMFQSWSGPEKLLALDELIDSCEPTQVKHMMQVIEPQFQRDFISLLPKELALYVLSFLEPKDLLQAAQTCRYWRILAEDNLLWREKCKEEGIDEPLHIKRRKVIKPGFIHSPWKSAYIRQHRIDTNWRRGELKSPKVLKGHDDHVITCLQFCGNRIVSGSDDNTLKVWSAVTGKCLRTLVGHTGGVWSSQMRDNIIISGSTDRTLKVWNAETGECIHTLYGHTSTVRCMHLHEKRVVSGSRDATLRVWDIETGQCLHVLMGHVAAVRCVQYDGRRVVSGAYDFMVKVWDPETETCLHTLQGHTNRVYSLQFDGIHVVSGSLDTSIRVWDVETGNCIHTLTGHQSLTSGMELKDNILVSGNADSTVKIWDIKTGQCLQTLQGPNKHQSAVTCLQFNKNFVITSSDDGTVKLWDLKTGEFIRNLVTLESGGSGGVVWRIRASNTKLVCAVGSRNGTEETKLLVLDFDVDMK
TEAD-YAP inh = TEAD-YAP interaction inhibition, primary screen, TEAD-YAP interaction inhibitor project, luminescence, HEK-TIYL cells; inhibition, % at 9.12 µM; AID 1259422, 2018; hit rate 1.4% among 640,000; TEAD-Gal4/YAP UAS-luciferase luminescence; in the data active = inhibition above about 32%;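 also: 0% = median of test compound wells and 100% = reference inhibitor wells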
GPR151 confirm = GPR151 activators, triplicate retest, confirmation, cell-based, PathHunter beta-arrestin, luminescence. shares compounds with GPR151 activ. activation, % at 11.2 µM. GPR151 PathHunter beta-arrestin cells, 90 min; % of EA-reagent control over plate median. 6,700 tested, under 10 active;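 active = mean percent activation across replicates above the confirmation screen cutoff of 4.91%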
GPR119 counter = GPR119 activators in beta-arrestin cells, counter-screen for GPR151 activator project, cell-based, PathHunter beta-arrestin, luminescence, triplicate; shares compounds with GPR151 activ; 90 min; 0 = compound-well median, 100 = enzyme-acceptor control; activation, % at 11.2 µM; hit rate 0.3% among 6,700; AID 1508611, 2020;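 active = mean percent activation in the counterscreen above 29.09%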;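 also: counterscreen on off-target GPR119 to flag nonselective hits from the GPR151 activator screen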
The depositor's hits bear a star; nt = no result shown; ! = repeats disagree. Rows were chosen to be rich in hits. Some 3.4% of all compounds tested hit in one or more screens of this group.

SMILES	GPR151 activ	MITF inh	FBW7 act	TEAD-YAP inh	GPR151 confirm	GPR119 counter
Clc1ccccc1C(c1ccccc1)(c1ccccc1)n1ccnc1	6.9*!	-14.1	0.1	-0.4	1.5	-11.7
CCN(CCNC(=O)c1cc(C)nn1-c1ccccc1)c1ccccc1	7.9*	13.2	0.1	-5.5	0.2	-7.6
O=C(Cc1ccc(Br)cc1)NCc1ccc2c(c1)OCO2	0.6	0.3	0.4	-20.6	nt	nt
CCCCC(CC)CNC(=O)C(=O)Nc1ccccc1CC (stereo not given)	0.7	3.2	0.3	2.8	nt	nt
COc1ccc(S(=O)(=O)NCC2CCCN(Cc3ccc4c(c3)OCCO4)C2)cc1 (stereo not given)	-1.6	14.0	0.3	11.1	nt	nt
COC(=O)c1ccc2c(=O)n(CC3CCCO3)c(SCC(=O)Nc3ccc(C)cc3)nc2c1 (stereo not given)	1.8	0.0	0.0	3.9	nt	nt
O=C(Nc1nnc(S(=O)(=O)N2CCCCC2)s1)C12CC3CC(CC(C3)C1)C2	5.5*	9.9	-0.1	-4.6	0.3	-16.2
CC(=O)c1ccc(N2CCN(Cc3ccoc3)CC2)cc1	5.9*	20.3	-0.2	-16.8	-0.8	-6.7
COc1ccccc1NC(=O)Cn1c(=O)n(Cc2ccccc2)c(=O)c2cccnc21	5.2*	-0.8	0.2	8.7	-0.6	-1.6
COc1cc(Nc2ncc(C)c(NCc3cccnc3)n2)cc(OC)c1OC	1.9	20.4	0.2	-12.5	nt	nt
CCOC(=O)N1CCN(CC(O)COc2ccc([N+](=O)[O-])cc2)CC1 (stereo not given)	5.4*	-12.0	-0.1	-3.7	1.2	19.2
CCCCCCCCCCCCCC/C(C(=O)O)=C(\C)C(=O)O	9.5*	14.6	0.0	6.1	2.2	-3.5
O=C(NCCO)c1cccc(N2C(=O)c3ccccc3C2=O)c1	7.6*	1.4	-0.1	3.4	-0.5	3.3
NC(=O)c1ccc2nc(N3CCN(c4ccccn4)CC3)sc2c1	8.1*	-5.8	0.0	-49.4	-0.5	-2.1
COCCCNC(=O)/C=C/c1ccc(OC)cc1	-0.6	3.3	0.0	-1.2	nt	nt
Cc1nc(N2CCCC2C(=O)NCc2ccc(Cl)s2)nc2ccccc12 (stereo not given)	1.8	5.5	0.2	-4.6	nt	nt
O=C(c1ccc(Cl)cc1Cl)N1CCN(c2ccc([N+](=O)[O-])cc2F)CC1	-0.4	-3.6	-0.2	5.1	nt	nt
CC(=O)c1ccc2c(c1)nc(C)n2-c1ccccc1	-0.3	20.4	0.3	-24.3	nt	nt
COc1cc(NC(=O)COc2c(C)ccc(C)c2C)c(OC)cc1Cl	0.0	10.0	0.2	3.2	nt	nt
COc1ccc(/C=N\NC(=O)c2ccccn2)cc1OC	-1.6	15.6	-0.1	-47.6	nt	nt
COCCC(=O)Nc1ccc2c(c1)CN(S(=O)(=O)N1CCCC1)CC2	7.5*	2.6	-0.2	0.8	0.0	0.1
O=C(NNC(=O)c1ccccc1I)c1cccs1	5.8*	4.0	0.2	-1.5	-0.5	-10.9
Cc1sc2nc(SCC(=O)N3CCCCC3C)nc(N)c2c1C (stereo not given)	11.3*	1.0	0.2	-4.7	0.2	3.3
O=C1COc2cc(S(=O)(=O)Nc3ccc(F)cc3)ccc2N1	6.7*	7.0	0.3	-5.9	1.3	-0.2
C=CCOc1ccc(CNCCO)cc1OCC	7.6*	5.9	0.0	4.3	-0.7	0.4
SMILES	GPR151 activ	MITF inh	FBW7 act	TEAD-YAP inh	GPR151 confirm	GPR119 counter
Cc1cccc(-n2c(O)c(/C=N/NC(=O)c3ccccc3Cl)c3ccccc3c2=O)n1	-0.8	2.6	0.1	-3.2	nt	nt
O=C(CNC(=O)c1cccc(Br)c1)N/N=C/c1cn[nH]c1-c1ccccc1	0.5	2.3	0.0	6.7	nt	nt
CCOCCn1c(=NC(=O)CN2C(=O)CCC2=O)sc2cc(Br)ccc21	5.8*	-2.7	-0.2	10.4	0.0	3.7
O=C(COc1ccc(Cl)cc1)Nc1ccc(C(=O)OC2CCCCC2)cc1	2.2	8.0	-0.1	18.3	nt	nt
COc1ccc(C(=O)N2CCN(Cc3cc(OC)c(O)c(OC)c3)CC2)cc1	-0.9	26.3	-0.1	5.4	nt	nt
O=S(=O)(NCCSCc1ccc(Cl)cc1)c1ccccc1	-1.1	14.8	0.2	2.5	nt	nt
CC(=O)OC12CC3C(C1C(C)=NN2C(=O)C(=O)N1N=C(C)C2C4C(CC21OC(C)=O)C4(C)C)C3(C)C (stereo not given)	7.8*	-3.3	-0.1	1.5	-0.3	2.2
COc1ccc(C(c2nnnn2C(C)(C)C)N2CCc3ccccc3C2)cc1OC (stereo not given)	0.5	-3.0	-0.2	-3.8	nt	nt
CC(=O)Nc1cc(-c2nc3ccccc3s2)ccc1C	-0.3	-4.5	-0.2	-33.8	nt	nt
CCn1ccnc1CN(C)Cc1ccc(OCC(O)CN2CCc3ccccc3C2)cc1 (stereo not given)	10.1*	0.3	-0.1	4.4	-0.3	-16.2
COc1ccccc1OC(=O)NC(=O)CCBr	0.7	3.6	0.1	-6.5	nt	nt
COc1ccc(OC)c(S(=O)(=O)c2cc(OC)ccc2OC)c1	0.1	4.8	0.2	-1.1	nt	nt
CCOC(=O)c1[nH]c(C)c(CN(C(=O)CCCC(=O)O)c2ccccc2)c1C	-0.8	28.1	0.3	0.9	nt	nt
CC1=CC(C)(C)N(C(=O)CN2C(=O)CCC2=O)c2cc(C)ccc21	11.8*	5.4	-0.2	3.3	-0.6	-11.9
CC(C)OCCCNC(=O)C(=O)NC(C)c1ccccc1 (stereo not given)	5.3*	-4.3	0.0	8.9	0.7	13.4
O=C(Nc1ccc(-c2cn[nH]c2)cc1)C1CCc2ccccc2C1 (stereo not given)	5.4*	-5.0	-0.2	-3.6	0.1	8.2
Cn1cccc1C(=O)OCC(=O)NC(=O)NCc1ccccc1	6.2*	6.9	0.5	3.2	1.9	13.3
CCC(C)NC(=O)C1C2C=CC3(CN(Cc4ccc(C)cc4)C(=O)C13)O2 (stereo not given)	4.0	10.0	1.1	8.7	nt	nt
CC1C(=O)NN=C1C(=O)N/N=C\c1cccc(O)c1 (stereo not given)	-7.3	28.3	0.6	28.3	nt	nt
COc1ccc(N2CCN(C(=O)c3ccccc3C)CC2)nn1	0.4	-0.2	-0.1	-0.8	nt	nt
O=C1NCC2=C1C(c1ccc(Br)cc1)Nc1ccccc1N2 (stereo not given)	5.5*	8.2	-0.1	4.8	0.1	11.4
CCCCN(C)S(=O)(=O)c1ccc(C(=O)Nc2ccc3sc(C)nc3c2)cc1	5.2*	27.0	0.5	61.0*	0.5	13.1
